From PubChem BioAssay AID743293 (Broad Institute, 2014)
Results with a measured potency or affinity are listed apart. Active and inactive are the calls of the source.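 How the source made its calls: active means compounds lowering fluorescence with a fitted half-maximal concentration at or below a set limit tied to top dose; inconclusive means flat curve with 30 to 70% inhibition, or poor fit; inactive means the rest.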

Target: Caspase-9 (Homo sapiens) (UniProt P55211)
Test: inhibitors of purified CASP9 protease – biochemical, fluorescence, plate reader, cherry-picked samples, selectivity assay for caspase-6 inhibitor project, dose response (AID 743293)
Conditions: purified caspase-9, Z-LEHD-R110 cleavage fluorescence; series mostly up to 35 µM

Sequence of Caspase-9 (Homo sapiens) (P55211 whole entry, looked up): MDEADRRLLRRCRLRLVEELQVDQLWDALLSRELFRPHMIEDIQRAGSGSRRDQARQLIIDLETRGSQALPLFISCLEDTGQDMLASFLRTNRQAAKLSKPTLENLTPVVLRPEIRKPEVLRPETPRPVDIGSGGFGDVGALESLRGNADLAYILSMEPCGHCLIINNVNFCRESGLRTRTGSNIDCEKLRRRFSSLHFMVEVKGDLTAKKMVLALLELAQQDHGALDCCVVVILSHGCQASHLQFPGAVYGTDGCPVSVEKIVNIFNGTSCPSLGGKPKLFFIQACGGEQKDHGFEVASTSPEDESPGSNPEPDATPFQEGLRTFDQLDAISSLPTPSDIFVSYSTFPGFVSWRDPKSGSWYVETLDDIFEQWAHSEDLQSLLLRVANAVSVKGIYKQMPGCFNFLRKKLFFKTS

outcome, inactive:
CCCCN(C(=O)c1cccc(-n2cccc2)c1)c1c(N)n(Cc2ccccc2)c(=O)[nH]c1=O
O=C(O)/C(=C\c1ccc(Cl)c([N+](=O)[O-])c1)c1ccc(S(=O)(=O)N2CCCC2)s1
CCOC(=O)c1sc2nc(OCCN3CCOCC3)cc(C)c2c1N
CCN(CC)CCCC(C)n1c2nc(=O)[nH]c(=O)c-2nc2cc(Cl)ccc21 (centres undefined)
COc1ccc(NC(=O)CN(C)C(=O)c2cccc(-n3cccc3)c2)cc1
CCCCNC(=O)c1nc(C2CCNCC2)oc1-c1cccc(C(F)(F)F)c1
CNS(=O)(=O)c1cccc(C(=O)OCC(=O)N2c3ccccc3NC(=O)C2(C)C)c1
CC(CNc1ccccc1O)C(=O)O (centres undefined)
CCCSC1=N/C(=C\c2ccc([N+](=O)[O-])o2)C(=O)S1
O=C(Nc1ccc(S(=O)(=O)Nc2cnc3ccccc3n2)cc1)c1ccc(Cl)c([N+](=O)[O-])c1
O=C(O)CC(CCc1ccccc1)OC1OC(CO)C(O)C(O)C1O (centres undefined)
CCCCN(C(=O)c1cccc(-n2cccc2)c1)c1c(N)n(CCC)c(=O)[nH]c1=O
COc1cc(C)c2c(c1C=O)Oc1c(c(C)c(O)c3c1C(O)OC3=O)OC2=O (centres undefined)
Cc1oc2c(cc(NS(=O)(=O)c3ccc(C(C)C)cc3)c3ccccc32)c1C(=O)O
COCCn1c2nc(=O)n(-c3ccccc3)c(=O)c-2nc2ccccc21
Nc1cc2c(cc1Br)[nH]c(=O)c1ccccc12
COc1cc(-c2ccc(Nc3ccccc3C(=O)O)c(OC)c2)ccc1Nc1ccccc1C(=O)O
CN(CC(=O)Nc1c(Cl)cccc1Cl)C(=O)c1cccc(-n2cccc2)c1
O=C(c1cccc(-n2cccc2)c1)N1CCN(S(=O)(=O)c2ccccc2)CC1
Cc1ccc(C)c(NC(=O)CN(C)C(=O)c2cccc(-n3cccc3)c2)c1
Cc1cccc(NC(=O)CNC(=O)c2cccc(-n3cccc3)c2)c1C
O=C(CCO)c1ccc(O)cc1
O=S(=O)(O)c1cc(O)c2cc(Nc3ccccc3)ccc2c1
COc1cc(NCCCCC(C)N)c2nccc(C)c2c1 (centres undefined)
Cc1[nH]nc(S(=O)CC(=O)O)c1[N+](=O)[O-] (centres undefined)
O=C(COC(=O)c1ccccc1)Nc1ncc([N+](=O)[O-])s1
Cc1cc(C=O)c(C)n1-c1ccc(Cl)c(C(=O)O)c1
O=c1cc2c(=O)oc3cc(O)c(O)oc3c2c(O)c1O
O=P(c1ccccc1)(c1ccccc1)c1cc(S(=O)(=O)O)ccc1O
